Here are results for 40 compounds from PubChem BioAssay (NCATS).

Inconclusive results are not listed. Values without a mark were called inactive. Calls come from the whole dose curve; as a rule, active = well fitted curve in the direction sought with a large enough effect; inconclusive = small, poorly fitted or top-dose-only effect, or another doubt; inactive = no such curve, though single readings can be large; an effect the other way counts as inactive or inconclusive.

The first test has as its target Aldehyde dehydrogenase, mitochondrial (Homo sapiens) (UniProt P05091). As to the kind of experiment: qHTS for Inhibitors of the Aldehyde Dehydrogenase Family (ALDH2) Primary screen (AID 2061308).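 Note: plate controls were vehicle for no effect and reference inhibitor for full effect; nearly all actives have a fitted effect of over 55% in size.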 To be noted: ALDH2 enzyme inhibition qHTS, 1536-well; series mostly up to 56 µM; activity change, negative = inhibition: at the top concentration.
As to `Cc1cc2c(s1)c1cnn(Cc3ccc(F)cc3F)c(=O)c1n2C`, the “activity change, negative = inhibition” value was 17.6%.
On the same count and under the same terms, under `COCOC1CCC(C(=O)Nc2ccc([S+](=O)([O-])Nc3nccs3)cc2)CC1` (stereo not given) stands 1.38%; under `c1nc(OCc2cnc[nH]2)c2cc(-c3ccc4c(c3)OCO4)ccc2n1`, 7.48%; under `O=C1CCCC2=C1C(c1[nH]ncc1Cl)N=C(Nc1ccn[nH]1)N2` (stereo not given), 3.1%.
For `CCOC(=O)c1ccc(-n2c(C)cc(-c3nnc4n3CCCCC4)c2C)cc1`, the “activity change, negative = inhibition” value was -18.7%.
Same read-out and setting: under `Cc1ccnc(NC(=S)N2CCN(c3ncc(C(F)(F)F)cc3Cl)CC2)c1` stands 7.82%; under `COc1cccc(NS(=O)(=O)c2ccc(C)cc2)c1C(=O)Nc1nc(-c2ccccc2)cs1`, -4.62%.
For `CCCn1c(-c2ccc(F)cc2)nc2c(N3CCN(CCC(=O)OCC)CC3)nc(C)nc21`, the “activity change, negative = inhibition” value is 8.37%.
Regarding `c1ccc(-n2cc(-c3nnc4n3CCCCC4)c3ccccc32)cc1`, the “activity change, negative = inhibition” value is 14.9%.
Regarding `CC(=O)Nc1sc2c(c1-c1ccc3nc[nH]c3c1)CCNC2`, the “activity change, negative = inhibition” value was -6.78%.
As for `CCNC(=O)c1ccc(-c2ccc3ncnc(NCC4CCCO4)c3c2)o1` (stereo not given), the “activity change, negative = inhibition” value is 1.21%.
Still for that read-out and setting: under `Cc1ccc(S(=O)(=O)n2cc(C(=O)Nc3ccc(-c4ccccc4)cc3)c3ccccc32)cc1` stands -5.5%; under `Cc1cc2c(s1)c(C#N)c(C(=O)NCc1ccccc1F)n2C`, -1.97%.
As to `Cc1noc(C)c1-c1ccc2ncnc(NCc3cccc(-c4ccccc4)c3)c2c1`, the “activity change, negative = inhibition” value is -18.1%.
As for `O=C(Nc1ccc(-c2ccncc2)nc1)c1cccs1`, the “activity change, negative = inhibition” value is -18.5%.
The same measure, in the same setting: under `N#Cc1ccnc(N2C(=O)CC[C@H]2C(=O)N(c2cncc(F)c2)[C@@H](C(=O)NC2CC(F)(F)C2)c2ccccc2Cl)c1` stands 3.06%; under `C=C(C(=O)OC)[C@@H]1CC=C2C=CC(=O)[C@H](C)[C@@]2(C)C1`, 1.46%; under `Cc1ccc(OCCn2c(CCNC(=O)C(C)(C)C)nc3ccccc32)cc1`, 1.83%.
With `COc1cc(O)c(C(CC(=O)N2CCCC(C)C2)c2ccc3c(c2)OCO3)c(OC)c1` (stereo not given), the “activity change, negative = inhibition” value was -9.31%.
On to `O=C1CCc2cc(S(=O)(=O)Nc3cccc(Br)c3)ccc2N1`, for which the “activity change, negative = inhibition” value was 7.17%.
On the same count and under the same terms, then `CCOC(=O)C1CCN(C(=O)C(C)(C)NC(=O)Nc2cccc(C(=O)OC)c2)CC1`, with -6.05%.
For `Cc1cc2c(s1)c1cnn(Cc3c(F)cccc3Cl)c(=O)c1n2C`, the “activity change, negative = inhibition” value is 14.4%.
For `CC1(C)CC[C@]2(C(=O)OC3OC(CO)C(O)C(O)C3O)CC[C@]3(C)C(=CCC4[C@@]5(C)CC[C@H](OC6OC(C(=O)O)C(O)C(O)C6O)C(CO)(CO)C5CC[C@]43C)[C@@H]2C1` (stereo not given in full), the “activity change, negative = inhibition” value was 6.71% [at 16.9 µM].
Consider `O=S(=O)(NCCNc1nc(-c2ccco2)nc2ccccc12)c1ccccc1`, for which the “activity change, negative = inhibition” value was -0.317%.
On to `Cc1cccc(-n2cnc3cc(C(=O)N4CCOCC4)ccc32)c1`, for which the “activity change, negative = inhibition” value was -3.05%.
As to `COc1ccc(NC(=O)C(OC(=O)CNC(=O)c2ccccc2)c2ccccc2)c(C)c1` (stereo not given), the “activity change, negative = inhibition” value was 15%.
With `COC(=O)C1=CO[C@@H](O[C@@H]2O[C@H](CO)[C@@H](O)[C@H](O)[C@H]2O)[C@H]2[C@@H]1CC(OC)O[C@@H]2C` (stereo not given in full), the “activity change, negative = inhibition” value was 3.37% [at 28 µM].
For `Cc1ccc(C2N=C(Nc3nc4ccccc4o3)NC3=C2C(=O)CCC3)cc1` (stereo not given), the “activity change, negative = inhibition” value is -16.1%.
Still for that read-out and setting: under `O=S(=O)(c1ccc2c(c1)OCCO2)N1CCCN(S(=O)(=O)c2c(F)cccc2F)CC1` stands 13.2%.
For the compound `CS(=O)(=O)c1ccccc1-c1csc(N2CCC(C(N)=O)CC2)n1`, the “activity change, negative = inhibition” value was 1.83%.
Regarding `O=C1c2ccccc2NC(c2ccccc2O)N1Cc1ccccc1` (stereo not given), the “activity change, negative = inhibition” value was 3.02%.
Consider `Cc1ccc(OCCn2c(CCNC(=O)c3ccc(Br)o3)nc3ccccc32)cc1`, for which the “activity change, negative = inhibition” value is -0.979%.
On the same count and under the same terms, then `COc1ccc(N2C(=O)c3ccccc3S2(=O)=O)cc1`, with -6.98%; and `O=S(=O)(c1ccc2c(c1)OCCO2)N1CCN(S(=O)(=O)c2ccc(Cl)cc2F)CC1`, with 6.94%.
For the compound `Cn1nnnc1Sc1ncnc2scc(-c3ccc[nH]3)c12`, the “activity change, negative = inhibition” value is 11.5%.
Consider `CC(=O)Nc1ccc(CNc2ncnc3ccc(-c4c(C)noc4C)cc23)cc1`, for which the “activity change, negative = inhibition” value was -1.93%.
As for `CC(=O)Nc1cccc(-c2csc(Nc3cc(C)ccn3)n2)c1`, the “activity change, negative = inhibition” value is -14.1%.
Regarding `Cc1cc(N[S+](=O)([O-])c2ccc3c(c2)CCC(=O)N3C)ccc1F`, the “activity change, negative = inhibition” value is -3.82%.
Still for that read-out and setting: under `Nc1cccc([S+](=O)([O-])N2CCCN([S+](=O)([O-])c3cccc(N)c3)CC2)c1` stands 4.45%.
As for `O=c1c2ccc(C(F)(F)F)cc2nc2sc(Nc3ccc4c(c3)CCC4)nn12`, the “activity change, negative = inhibition” value was -0.0251%.

The next test has as its target Retinaldehyde dehydrogenase 3 (Homo sapiens) (UniProt P47895). As to the kind of experiment: qHTS for Inhibitors of the Aldehyde Dehydrogenase Family (ALDH1A3) Primary screen (AID 2061315).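 Note: plate controls were DMSO vehicle for no effect and reference inhibitor for full effect.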 Particulars: ALDH inhibition qHTS; series mostly up to 56 µM; activity change, negative = inhibition: at the top concentration. Background: qHTS replaces the single test concentration by a dilution series.
Consider `Cc1cc2c(s1)c1cnn(Cc3ccc(F)cc3F)c(=O)c1n2C`, for which the “activity change, negative = inhibition” value was -0.586%.
As for `COCOC1CCC(C(=O)Nc2ccc([S+](=O)([O-])Nc3nccs3)cc2)CC1` (stereo not given), the “activity change, negative = inhibition” value was -2.04%.
Still for that read-out and setting: under `c1nc(OCc2cnc[nH]2)c2cc(-c3ccc4c(c3)OCO4)ccc2n1` stands 4.8%; under `O=C1CCCC2=C1C(c1[nH]ncc1Cl)N=C(Nc1ccn[nH]1)N2` (stereo not given), 16.9%.
Turning to `CCOC(=O)c1ccc(-n2c(C)cc(-c3nnc4n3CCCCC4)c2C)cc1`, the “activity change, negative = inhibition” value is 2.65%.
In the case of `Cc1ccnc(NC(=S)N2CCN(c3ncc(C(F)(F)F)cc3Cl)CC2)c1`, the “activity change, negative = inhibition” value was 10.2%.
The same measure, in the same setting: under `COc1cccc(NS(=O)(=O)c2ccc(C)cc2)c1C(=O)Nc1nc(-c2ccccc2)cs1` stands -0.748%.
Turning to `CCCn1c(-c2ccc(F)cc2)nc2c(N3CCN(CCC(=O)OCC)CC3)nc(C)nc21`, the “activity change, negative = inhibition” value was -12.1%.
On the same count and under the same terms, then `c1ccc(-n2cc(-c3nnc4n3CCCCC4)c3ccccc32)cc1`, with 4.63%; and `CC(=O)Nc1sc2c(c1-c1ccc3nc[nH]c3c1)CCNC2`, with -19.1%.
The same measure, in the same setting: under `CCNC(=O)c1ccc(-c2ccc3ncnc(NCC4CCCO4)c3c2)o1` (stereo not given) stands -25.1%; under `Cc1ccc(S(=O)(=O)n2cc(C(=O)Nc3ccc(-c4ccccc4)cc3)c3ccccc32)cc1`, 5.52%; under `Cc1cc2c(s1)c(C#N)c(C(=O)NCc1ccccc1F)n2C`, 0.423%.
As for `Cc1noc(C)c1-c1ccc2ncnc(NCc3cccc(-c4ccccc4)c3)c2c1`, the “activity change, negative = inhibition” value was -1.14%.
Regarding `O=C(Nc1ccc(-c2ccncc2)nc1)c1cccs1`, the “activity change, negative = inhibition” value was -11%.
Turning to `N#Cc1ccnc(N2C(=O)CC[C@H]2C(=O)N(c2cncc(F)c2)[C@@H](C(=O)NC2CC(F)(F)C2)c2ccccc2Cl)c1`, the “activity change, negative = inhibition” value was 2.09%.
As to `C=C(C(=O)OC)[C@@H]1CC=C2C=CC(=O)[C@H](C)[C@@]2(C)C1`, the “activity change, negative = inhibition” value is -7.12%.
Take `Cc1ccc(OCCn2c(CCNC(=O)C(C)(C)C)nc3ccccc32)cc1`: the “activity change, negative = inhibition” value is 1.17%.
`COc1cc(O)c(C(CC(=O)N2CCCC(C)C2)c2ccc3c(c2)OCO3)c(OC)c1` (stereo not given): the “activity change, negative = inhibition” value is 11.7%.
The same measure, in the same setting: then `O=C1CCc2cc(S(=O)(=O)Nc3cccc(Br)c3)ccc2N1`, with -3.6%; and `CCOC(=O)C1CCN(C(=O)C(C)(C)NC(=O)Nc2cccc(C(=O)OC)c2)CC1`, with 2.52%.
As to `Cc1cc2c(s1)c1cnn(Cc3c(F)cccc3Cl)c(=O)c1n2C`, the “activity change, negative = inhibition” value is 4.92%.
Turning to `CC1(C)CC[C@]2(C(=O)OC3OC(CO)C(O)C(O)C3O)CC[C@]3(C)C(=CCC4[C@@]5(C)CC[C@H](OC6OC(C(=O)O)C(O)C(O)C6O)C(CO)(CO)C5CC[C@]43C)[C@@H]2C1` (stereo not given in full), the “activity change, negative = inhibition” value is -7.43% [at 16.9 µM].
For `O=S(=O)(NCCNc1nc(-c2ccco2)nc2ccccc12)c1ccccc1`, the “activity change, negative = inhibition” value is -4.61%.
`Cc1cccc(-n2cnc3cc(C(=O)N4CCOCC4)ccc32)c1`: the “activity change, negative = inhibition” value was -2.52%.
For the compound `COc1ccc(NC(=O)C(OC(=O)CNC(=O)c2ccccc2)c2ccccc2)c(C)c1` (stereo not given), the “activity change, negative = inhibition” value is -1.97%.
Consider `COC(=O)C1=CO[C@@H](O[C@@H]2O[C@H](CO)[C@@H](O)[C@H](O)[C@H]2O)[C@H]2[C@@H]1CC(OC)O[C@@H]2C` (stereo not given in full), for which the “activity change, negative = inhibition” value is 0.661% [at 28 µM].
For `Cc1ccc(C2N=C(Nc3nc4ccccc4o3)NC3=C2C(=O)CCC3)cc1` (stereo not given), the “activity change, negative = inhibition” value is 20.4%.
Take `O=S(=O)(c1ccc2c(c1)OCCO2)N1CCCN(S(=O)(=O)c2c(F)cccc2F)CC1`: the “activity change, negative = inhibition” value was 2.9%.
For `CS(=O)(=O)c1ccccc1-c1csc(N2CCC(C(N)=O)CC2)n1`, the “activity change, negative = inhibition” value was -5.43%.
As to `O=C1c2ccccc2NC(c2ccccc2O)N1Cc1ccccc1` (stereo not given), the “activity change, negative = inhibition” value was -17.8%.
Same read-out and setting: then `Cc1ccc(OCCn2c(CCNC(=O)c3ccc(Br)o3)nc3ccccc32)cc1`, with 7.64%; and `COc1ccc(N2C(=O)c3ccccc3S2(=O)=O)cc1`, with -4.85%.
Same read-out and setting: under `O=S(=O)(c1ccc2c(c1)OCCO2)N1CCN(S(=O)(=O)c2ccc(Cl)cc2F)CC1` stands 8.04%.
With `Cn1nnnc1Sc1ncnc2scc(-c3ccc[nH]3)c12`, the “activity change, negative = inhibition” value is 13.7%.
On to `CC(=O)Nc1ccc(CNc2ncnc3ccc(-c4c(C)noc4C)cc23)cc1`, for which the “activity change, negative = inhibition” value was 5.42%.
Consider `CC(=O)Nc1cccc(-c2csc(Nc3cc(C)ccn3)n2)c1`, for which the “activity change, negative = inhibition” value is 10.5%.
With `Cc1cc(N[S+](=O)([O-])c2ccc3c(c2)CCC(=O)N3C)ccc1F`, the “activity change, negative = inhibition” value is 2.65%.
For the compound `Nc1cccc([S+](=O)([O-])N2CCCN([S+](=O)([O-])c3cccc(N)c3)CC2)c1`, the “activity change, negative = inhibition” value is -8.9%.
Same read-out and setting: then `O=c1c2ccc(C(F)(F)F)cc2nc2sc(Nc3ccc4c(c3)CCC4)nn12`, with 2.09%.
